This note sets out measurements from PubChem BioAssay (NCATS).

A number with no mark means an inactive call. Records with an inconclusive call do not appear. Calls of active or inactive are those of the source. Calls come from the whole dose curve; as a rule, active = well fitted curve in the direction sought with a large enough effect; inconclusive = small, poorly fitted or top-dose-only effect, or another doubt; inactive = no such curve, though single readings can be large; an effect the other way counts as inactive or inconclusive.

The target of assay [1] is Cytochrome P450 3A4 (Homo sapiens) (UniProt P08684). As to the kind of experiment: qHTS Assay for Inhibitors and Substrates of Cytochrome P450 3A4 (AID 884). Note: potency is the fitted concentration of half-maximal effect; nearly all actives have a fitted effect of over 50% in size. In outline: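 Luminescent readout of luciferin produced by CYP3A4 (20 nM) dealkylation of Luciferin-PPXE, 25 uM (its KM). NADPH-driven reaction ran 60 min at RT after 10 min compound preincubation; data scaled to 57 uM ketoconazole as 100% inhibition.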
Chain of Cytochrome P450 3A4 (Homo sapiens) (P08684 whole entry, looked up): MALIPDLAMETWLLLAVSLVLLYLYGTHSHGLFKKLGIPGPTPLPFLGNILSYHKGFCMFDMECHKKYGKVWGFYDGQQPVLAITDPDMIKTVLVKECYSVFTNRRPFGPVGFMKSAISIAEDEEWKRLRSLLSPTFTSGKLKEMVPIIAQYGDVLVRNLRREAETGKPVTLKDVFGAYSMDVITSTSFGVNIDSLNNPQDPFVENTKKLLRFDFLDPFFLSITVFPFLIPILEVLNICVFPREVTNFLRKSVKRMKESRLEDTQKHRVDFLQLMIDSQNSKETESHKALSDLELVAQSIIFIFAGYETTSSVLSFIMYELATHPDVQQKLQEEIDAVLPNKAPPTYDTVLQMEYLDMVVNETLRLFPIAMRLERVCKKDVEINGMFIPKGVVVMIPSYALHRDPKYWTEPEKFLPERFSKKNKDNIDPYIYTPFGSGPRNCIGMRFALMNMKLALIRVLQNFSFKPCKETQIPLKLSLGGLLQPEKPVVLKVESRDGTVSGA
On the technique in general: Quantitative high-throughput screening tests each substance at several concentrations.

Assay [2] has the same target. As to the kind of experiment: qHTS Assay for Activators of Cytochrome P450 3A4 (AID 885). Note: nearly all actives have a fitted effect of over 65% in size. In outline: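 Luminescent readout of luciferin formed from 25 uM Luciferin-PPXE (KM level) by 20 nM CYP3A4 in 200 mM KPO4, with 60 min NADPH-driven reaction at room temperature after 10 min compound exposure. Ketoconazole (57 uM) defined 100% inhibition.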

Turning to `COC(=O)c1ccc(C23CC4(C2)[C@H](CN(CC2CCCCC2)[C@@H]4c2ccccc2)C3c2ccc(Cl)nc2)cc1` (stereo partly drawn), the Potency in assay [1] is 25.1 µM (active). In assay [2], the Potency result is “inactive”.
As for `Cc1ccc(S(=O)(=O)N[C@H]2COC(=O)C/C=C\[C@@H](C)COC(=O)C/C=C\[C@@H]2C)cc1`, the Potency in assay [1] is 3.16 µM (active). Besides, in assay [2], the activity change, positive = activation is -68.8% [at 11.4 µM].
On to `CCC1=C(OC(=O)N(CC)CC)N2C(=O)OC(=NCCc3c[nH]c4ccccc34)[C@]2(C)[C@H]2C1=CC[C@H]1C(=O)N(C)C(=O)[C@H]12`, for which the Potency in assay [1] is 1.26 µM (active). Moreover, the Potency entry in assay [2] was “inactive”.
Turning to `Cn1c(=O)c(C(=O)COC(=O)c2cc(-c3ccco3)nc3ccccc23)c(N)n(CC2CC2)c1=O`, the Potency in assay [1] is 7.94 µM (active). For the same molecule, in assay [2], the Potency result was “inactive”.
The like results for `CCC1=C(OC(=O)N(CC)CC)N2C(=O)OC(=NCCc3c[nH]c4ccccc34)[C@]2(C)[C@H]2C1=CC[C@H]1C(=O)N(CC)C(=O)[C@H]12` were, in that order, 1.26 µM (active) and “inactive”.
For `CCC1=C2CC[C@H]3C(=O)NC(=O)[C@H]3[C@H]2[C@@]2(Cc3ccccc3)C(=NCC3CC3)OC(=O)N2C1=O` the same measures were 15.8 µM (active) and “inactive”.
On to `CCC1=C(OC(=O)N(CC)CC)N2C(=O)OC(=NCC3CC3)[C@]2(Cc2ccccc2)[C@H]2C1=CC[C@H]1C(=O)N(c3ccccc3)C(=O)[C@H]12`, for which the Potency in assay [1] is 2.51 µM (active). Also, in assay [2], the Potency result is “inactive”.
Take `CCC1=C(OC(=O)N(CC)CC)N2C(=O)OC(=NCC(=O)OC)[C@]2(C)[C@H]2C1=CC[C@H]1C(=O)N(CC(=O)OC)C(=O)[C@H]12`: in assay [1], the Potency was 10 µM (active). For the same molecule, the Potency entry in assay [2] is “inactive”.
For the molecule `CCC1=C(OC(=O)N(CC)CC)N2C(=O)OC(=NCCc3c[nH]c4ccccc34)[C@]2(Cc2ccccc2)[C@H]2C1=CC[C@H]1C(=O)N(CC(=O)OC)C(=O)[C@H]12`, the Potency in assay [1] is 2.51 µM (active). The Potency entry in assay [2] is “inactive”.
